Data from ChEMBL document CHEMBL3988442, “University of Dundee, Small-Polar-MMV Screening Library” (2021).

Experiments:
[1] = biological target: T1, Aspartate--tRNA(Asp/Asn) ligase (Mycobacterium tuberculosis (strain ATCC 25618 / H37Rv)) (UniProt P9WFW3); test: Assay for Asp RNA synthetase-1 from Mycobacterium tuberculosis; format: functional; design: scale not given: direction of the effect not stated beside the values; details: 30 µM; also: in the data most compounds retested in dose-response had high values
T1 sequence (whole entry): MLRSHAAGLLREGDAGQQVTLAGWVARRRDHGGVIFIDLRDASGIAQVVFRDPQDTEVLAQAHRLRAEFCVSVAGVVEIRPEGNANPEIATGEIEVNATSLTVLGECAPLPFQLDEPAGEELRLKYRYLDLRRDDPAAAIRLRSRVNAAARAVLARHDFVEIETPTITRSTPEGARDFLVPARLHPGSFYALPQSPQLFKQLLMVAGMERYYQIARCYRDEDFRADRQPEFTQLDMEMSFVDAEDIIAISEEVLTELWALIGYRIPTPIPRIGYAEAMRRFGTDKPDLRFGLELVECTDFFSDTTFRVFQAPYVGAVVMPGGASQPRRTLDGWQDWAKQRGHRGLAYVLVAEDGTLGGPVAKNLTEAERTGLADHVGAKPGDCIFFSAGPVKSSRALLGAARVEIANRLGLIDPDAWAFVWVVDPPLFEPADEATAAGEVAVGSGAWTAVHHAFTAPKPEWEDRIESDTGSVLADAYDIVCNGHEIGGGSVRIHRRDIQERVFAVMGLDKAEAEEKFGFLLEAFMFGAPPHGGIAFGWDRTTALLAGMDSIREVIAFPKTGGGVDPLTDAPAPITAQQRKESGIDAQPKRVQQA

[2] = biological target: Shiga toxin 2 (Escherichia coli O157:H7) (UniProt P09385+P09386); test: E. coli 0.157:H7 Shiga Toxin SOP - stx2 screening assay; format: functional; design: scale not given: direction of the effect not stated beside the values; details: 30 µM

| Structure (SMILES) | Percent Effect [1] [%] | Percent Effect [2] [%] |
| --- | --- | --- |
| O=C(NC1CCS(=O)(=O)C1)N1CCN(c2cnccn2)CC1 (centres undefined) | -1.72 | -8.56 |
| CNC(=O)c1ccc(C2CN(C(=O)COC)CCO2)nc1 (centres undefined) | 5.69 | 1.8 |
| CN(C)C(=O)CN1C(=O)CCC12CCN(Cc1cccn1C)CC2 | 4.89 | 0.848 |
| COc1cc(C)c(S(=O)(=O)NCc2cccnc2N(C)C)c(C)c1 | 2.73 | -18.1 |
| CC(C)n1cc(CN2CCCN(C(=O)c3cc(Cl)c[nH]3)CC2)cn1 | 5.29 | 3.9 |
| Nc1cc(N2CCCC2c2cnccn2)ncn1 (centres undefined) | 6.36 | 0.702 |
| O=C(CCc1ccccc1)N1CCn2cc(Cn3cncn3)nc2C1 | -1.12 | -10 |
| Cc1cc(S(=O)(=O)NCc2cccc(C(=O)N3CCCC3)c2)c(C)s1 | 2.16 | 5.68 |
| CC(C)C(Sc1nnnn1-c1ccccc1)C(=O)NCc1cccnc1 (centres undefined) | 1.64 | 8.76 |
| CCC(CC)c1cc(CNC(=O)N2CCCC(N(C)C)C2)on1 (centres undefined) | -1.74 | 9.62 |
| CCN1CCC2(CC1)CC(NC(=O)NC)c1cc(C)ccc12 (centres undefined) | -5.21 | -9.91 |
| Cc1ccc(NC2CCN(C(=O)c3ccc(Cl)o3)CC2)nn1 | 1.75 | 7.55 |
| COc1c(CNCc2cccc(Cn3ccnc3)c2)c(C)nn1C | 7.35 | 14.4 |
| COc1cc(CNC2CCc3nc(C)nn3C2)cc2c1OCCO2 (centres undefined) | -2.19 | -2.67 |
| CCOC(=O)c1sc2ccsc2c1CNC(=O)C(C)(C)C#N | 0.67 | 16.1 |
| COC(=O)N1CCCN(C(=O)NCc2ccc(Cl)s2)CC1 | 5.28 | -16.1 |
| CCS(=O)(=O)c1ncc(CN(C)Cc2ccccn2)n1CCOC | 0.893 | 6.2 |
| c1ccc2sc(N3CCOC(Cn4cccn4)C3)nc2c1 (centres undefined) | 6.21 | 12.4 |
| Cc1nn(CC(=O)N2CCN(c3ccncc3)CC2)c(C)c1Cl | 0.15 | -36.1 |
| CCOc1ccc(Cl)c(C(=O)N(C)C)n1 | -0.544 | -62.5 |
| Cc1cnn(CC2CCCCN2Cc2nc(N)c3ccccc3n2)c1 (centres undefined) | -5.71 | -7.68 |
| CN1CC(c2ccccc2)CC2(CCN(CC(=O)N(C)C)CC2)C1 (centres undefined) | -3.52 | 15.8 |
| CC(=O)NCCc1cc(N2CCN(C(C)=O)CC2)nc(C2CC2)n1 | -3.2 | -16 |
| CN(C)C(=O)N1CCn2nc(CNC(=O)CCC(F)(F)F)cc2C1 | 2.12 | -7.2 |
| c1cncc(OCC2CN(Cc3ccco3)Cc3nccn3C2)c1 (centres undefined) | -1.34 | -17.2 |
| Cc1nn(C)c(Cl)c1C1CCCN1CCc1ccccn1 (centres undefined) | 1.79 | -0.4 |
| Cn1cc(C(=O)NCc2cn3c(n2)CN(CC2CCOCC2)CC3)cn1 | -2.89 | -14.5 |
